Screening data: PubChem BioAssay, National Center for Advancing Translational Sciences (NCATS)
Most compounds without a hit are left out; they make up all but 18% or so of the library.
TGFb inhibitor: inhibitors of TGF-b signaling | HepG2 CAGA-GFP TGF-b/SMAD3 reporter, GFP fluorescence, 18 h; TGF-beta stimulated, 500 pg/mL final | Potency, µM (doses to about 46.1 µM), hits mostly inhibitors | 1.2% of 410,000 active | AID 588855; note: nearly all actives have a fitted effect of over 65% in size
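Cell-based qHTS in HEPG2 carrying a CAGA-GFP Smad reporter; compounds added before 500 pg/mL final TGF-beta, 18 h incubation at 37 degrees C, GFP fluorescence quantified per cell by imaging cytometry.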
TDP1 cell noCPT: qHTS for Inhibitors of human tyrosyl-DNA phosphodiesterase 1 (TDP1): qHTS in cells in absence of CPT | 15% of 420,000 active | Potency, µM (titrated, usually from 46.2 µM), actives largely listed as inhibitors | DT40 Tdp1-/- hTDP1 cells, no CPT, ATP luminescence, 48 h; note: nearly all actives have a fitted effect of over 55% in size
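Chicken DT40 Tdp1-/- cells complemented with human TDP1, screened without camptothecin (DMSO vehicle only), 400 cells/well. Compounds pin-transferred, cells incubated at 37 °C for at least 48 hr. Growth read as ATP-dependent luminescence (CellTiter-Glo, 30 min at RT).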
HepG2 tox: kills HepG2 cells in TGF-b inhibitor counter-screen. HepG2 CAGA-GFP viability, ATP luminescence, 18 h. Potency, µM (titrated, usually from 46.1 µM), usual class: cytotoxic. 0.76% of 410,000 active. AID 588856
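CellTiter-Glo luminescence gave cytotoxicity after 18 hours at 37 degrees C. The cells were HepG2 CAGA-GFP in 1% FBS DMEM, stimulated with 500 pg/mL TGF-beta after compound addition. %Activity was normalised to no-cell wells (complete cell-killing) and DMSO (no toxicity), and curves were fitted and classified.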
IL-1B inflam inh: inflammasome signaling inhibition, IL-1 beta readout; THP-1 LPS/ATP IL-1B secretion, AlphaLISA, 16 h; active compounds read low; activity change, % at 57.5 µM; 4.7% of 360,000 active; AID 743279; in the data active = activity change below about -50%; inconclusive = mostly about -30% to -49%
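THP-1 cells pretreated 1 hr with compounds (up to 57.5 uM final), then stimulated with LPS (250 ng/mL final) plus ATP (1.25 mM final); secreted IL-1B measured by AlphaLISA after 16 hr, decreased signal indicating inhibition.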
TDP1 block: blocks human tyrosyl-DNA phosphodiesterase 1; AID 485290; Potency, µM (highest dose often 130 µM), usual class: inhibitors; recombinant TDP1, AlphaScreen DNA substrate cleavage; 0.28% of 350,000 active; note: nearly all actives have a fitted effect of over 40% in size
Target sequence (Q9NUW8 whole entry, looked up): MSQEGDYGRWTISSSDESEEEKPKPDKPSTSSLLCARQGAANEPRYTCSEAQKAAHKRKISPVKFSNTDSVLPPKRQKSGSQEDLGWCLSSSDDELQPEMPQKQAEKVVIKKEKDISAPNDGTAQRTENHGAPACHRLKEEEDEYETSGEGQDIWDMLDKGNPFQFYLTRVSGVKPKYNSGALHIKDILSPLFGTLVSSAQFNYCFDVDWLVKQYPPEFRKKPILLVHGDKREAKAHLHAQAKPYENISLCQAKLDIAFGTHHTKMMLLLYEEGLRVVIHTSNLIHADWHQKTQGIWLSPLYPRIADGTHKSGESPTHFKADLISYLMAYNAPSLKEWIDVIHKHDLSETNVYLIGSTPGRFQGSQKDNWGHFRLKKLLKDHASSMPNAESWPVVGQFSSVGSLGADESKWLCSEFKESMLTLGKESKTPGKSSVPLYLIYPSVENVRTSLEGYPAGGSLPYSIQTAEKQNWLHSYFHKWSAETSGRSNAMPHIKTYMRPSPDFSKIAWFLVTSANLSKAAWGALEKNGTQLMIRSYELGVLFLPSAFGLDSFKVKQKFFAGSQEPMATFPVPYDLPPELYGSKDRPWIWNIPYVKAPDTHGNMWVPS
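Here, a 5' biotin and 3' phosphotyrosine-FITC DNA oligonucleotide reports Tdp1 activity: intact substrate bridges AlphaScreen beads, while cleavage leaves a 3' phosphate and drops signal. All incubations at room temperature.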
TDP1 cell CPT: growth inhibition of DT40 Tdp1-/-;hTDP1 cells with camptothecin (screen for TDP1 inhibitors); chicken DT40 Tdp1-/-;hTDP1 cells + 20 nM CPT, ATP luminescence, 48 h; Potency, µM (series often up to 46.2 µM), hits mostly inhibitors; 12% of 420,000 active; AID 686979; note: nearly all actives have a fitted effect of over 55% in size
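Chicken DT40 Tdp1-/- cells stably complemented with human TDP1 were seeded at 400 cells/well in medium containing 20 nM camptothecin, exposed to pin-transferred compounds, and grown at 37 °C for at least 48 hr. Viability was read as ATP luminescence.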
Of the large screens only hits and unclear results are named; the others gave an inactive call. Unless noted, calls come from the whole dose curve; as a rule, active = well fitted curve in the direction sought with a large enough effect; inconclusive = small, poorly fitted or top-dose-only effect, or another doubt; inactive = no such curve, though single readings can be large; an effect the other way counts as inactive or inconclusive.

CC(C)CCn1c(CN2CCN(Cc3ccccc3)CC2)nc2c1c(=O)n(C)c(=O)n2C	TDP1 cell noCPT 16µM, TDP1 cell CPT inconclusive
Cc1nn(-c2ccccn2)c2c1C(c1ccccc1Cl)C1=C(N2)c2ccccc2C1=O (stereo unspecified)	TDP1 cell noCPT 4.6µM, TDP1 cell CPT 6.5µM
O=C(Nc1ccc(F)c(F)c1)c1oc2ccccc2c1NC(=O)C1CCCO1 (stereo unspecified)	TDP1 cell noCPT 5.2µM, TDP1 cell CPT inconclusive
CCN(C(=O)COC(=O)c1nc(Cl)ccc1Cl)C1CCS(=O)(=O)C1 (stereo unspecified)	none
COc1cc(-c2cc(NC=O)c3ncc(-c4ccc(C(C)=O)cc4)n3c2)cc(OC)c1OC	TDP1 cell noCPT 7.3µM, IL-1B inflam inh -59, TDP1 cell CPT 10µM (no result: TDP1 block)
CCOC(=O)C(=CNc1cc(C(F)(F)F)ccc1N1CCOCC1)C(=O)OCC	TDP1 cell noCPT 16µM, IL-1B inflam inh -53, TDP1 cell CPT inconclusive
CCCCN1CCC(=O)C(C(=O)OCC)=C1C(=O)OCC	none (no result: TDP1 block)
O=C(NCCCN1CCOCC1)c1ccc2c(=O)n(Cc3ccccc3)c(=S)[nH]c2c1	TDP1 cell noCPT inconclusive, IL-1B inflam inh -73
Cc1nc(NC2CCCCC2)c2nc(-c3ccccc3)n(CC3CCN(C)CC3)c2n1	none (no result: TGFb inhibitor, TDP1 cell noCPT, HepG2 tox, IL-1B inflam inh, TDP1 cell CPT)
CCN(CC)c1ccc(NC(=O)CN2CCN(c3ccccc3OC)CC2)cc1	TDP1 cell noCPT 16µM, TDP1 cell CPT 21µM (no result: IL-1B inflam inh)
CCOc1ccc2[nH]c3nc(SCC(=O)NC4CC4)nnc3c2c1	TDP1 cell noCPT inconclusive, TDP1 cell CPT inconclusive
CCC1CCC2(CC1)NC(CO)(CO)CO2 (stereo unspecified)	none
Cc1ccc(S(=O)(=O)/N=C(/Nc2ccc([N+](=O)[O-])cc2)c2ccccc2)cc1	TDP1 cell noCPT inconclusive
CCCN1CCc2c(sc(NC(=S)NC(=O)c3ccccc3)c2C#N)C1	TDP1 cell noCPT inconclusive, TDP1 cell CPT 21µM
C[C@H](c1ccccc1)N1C[C@H](COCc2ccccc2)Oc2cc(N3CC[C@H](O)C3)ccc2S1(=O)=O	TDP1 cell noCPT inconclusive, TDP1 cell CPT inconclusive (no result: TGFb inhibitor, HepG2 tox, TDP1 block)
CCC(CC)c1nn2c(=O)cc(COc3ccc(NC(=O)c4ccc(C)cc4)cc3)nc2s1	TDP1 cell CPT inconclusive (no result: IL-1B inflam inh)
Cc1ccc(S(=O)(=O)N2CCN(C(=O)c3ccc(S(=O)(=O)N4CCCC4)cc3)CC2)cc1	none
Cc1cc(C)c(C)c(S(=O)(=O)Nc2ccc3cn[nH]c3c2)c1C	TDP1 cell noCPT 21µM, TDP1 cell CPT inconclusive
COC(=O)CSc1nnc(-c2sc3ccccc3c2Cl)o1	none
O=C1CCCC=C1[C@H](O)c1ccc([N+](=O)[O-])cc1	none (no result: TGFb inhibitor, TDP1 cell noCPT, HepG2 tox, IL-1B inflam inh, TDP1 cell CPT)
c1ccc(-c2cc(-c3nc4ccccc4[nH]3)c3ccccc3n2)cc1	TGFb inhibitor inconclusive, TDP1 cell noCPT inconclusive, IL-1B inflam inh -66.7, TDP1 cell CPT inconclusive
COc1ccc(NC(=O)CCc2nc3cccnc3n2Cc2cccs2)c(OC)c1	TDP1 cell noCPT inconclusive, TDP1 cell CPT inconclusive (no result: IL-1B inflam inh)
Oc1ccc(Br)cc1Cn1nnc2ccccc21	TGFb inhibitor inconclusive, TDP1 cell noCPT inconclusive (no result: TDP1 block)
Cc1ccc2nc(-c3ccccc3)c(Cc3cccc(F)c3)n2c1	TDP1 cell noCPT 20.6µM, TDP1 cell CPT inconclusive (no result: TGFb inhibitor, HepG2 tox, TDP1 block)
Cc1cc(NC(=O)N2CC=C(c3c[nH]c4ccccc34)CC2)ccc1Br	TDP1 cell noCPT inconclusive, TDP1 cell CPT inconclusive (no result: IL-1B inflam inh)
COc1cccc(-c2nc(CS(=O)(=O)CC(=O)N3CCN(c4ccccc4)CC3)c(C)o2)c1	TGFb inhibitor 11µM, TDP1 cell noCPT 23µM, TDP1 cell CPT inconclusive (no result: IL-1B inflam inh)
COCCOC(=O)c1c(C)oc2ccc(NS(=O)(=O)c3cccs3)cc12	none
O=C(COC(=O)/C=C/c1ccccc1)Nc1cc(C(F)(F)F)ccc1N1CCOCC1	none
Cc1ccc(Oc2nnc(-c3cccs3)c3ccccc23)cc1	TDP1 cell noCPT 18µM, TDP1 cell CPT inconclusive
CC(C)C[C@H](NC(=O)c1nc[nH]c1C(=O)N[C@@H](CCCCN)C(=O)OC(C)(C)C)C(=O)OC(C)(C)C	TDP1 cell noCPT inconclusive, TDP1 cell CPT inconclusive
Cc1cc2c(cc1S(=O)(=O)N(C)CC(=O)Nc1ccc(C#N)cc1)OCC(=O)N2	TGFb inhibitor inconclusive, TDP1 cell noCPT inconclusive (no result: IL-1B inflam inh)
CC1CCN(S(=O)(=O)c2ccc3c(c2)N(CC(=O)O)C(=O)CO3)CC1	TDP1 cell noCPT 16µM, TDP1 cell CPT 15µM (no result: IL-1B inflam inh)
Cc1cc(Nc2ccccc2C)nc(-n2nc(C)cc2C)n1	TGFb inhibitor inconclusive, TDP1 cell noCPT 5.2µM, TDP1 cell CPT 4.6µM (no result: IL-1B inflam inh)
Cc1ccc(C=C2C=C(c3ccccc3)OC2=O)cc1	TDP1 cell noCPT 26µM, TDP1 cell CPT inconclusive (no result: TDP1 block)
COc1ccccc1CNC(=O)C1CC2Cn3c(nc4cc(Cl)c(Cl)cc43)C2N1C (stereo unspecified)	TDP1 cell noCPT 23µM, IL-1B inflam inh inconclusive, TDP1 cell CPT inconclusive (no result: TDP1 block)
COc1ccc(CNc2ncnc3c2c(-c2ccccc2)cn3-c2ccc(C)c(Cl)c2)cc1	none (no result: IL-1B inflam inh)
COc1cc(NC(=O)CN2CCN(c3ccccc3F)CC2)c(C)cc1[N+](=O)[O-]	none
O=C(NCc1ccco1)c1cc(S(=O)(=O)N2CCCc3ccccc32)ccc1Cl	TDP1 cell noCPT 13µM, TDP1 cell CPT 14.6µM
Cn1c(NC(=O)C(C)(C)Oc2ccc(Cl)cc2)cc(=O)n(C)c1=O	TDP1 cell noCPT inconclusive, TDP1 cell CPT 16µM
CCN(c1ccccc1)S(=O)(=O)c1cccc(C(=O)NCC(c2ccco2)N2CCCCC2)c1 (stereo unspecified)	TDP1 cell noCPT 16.4µM, IL-1B inflam inh -55.0, TDP1 cell CPT inconclusive (no result: TDP1 block)
